By inhibition is commonly meant the drop in the measured response relative to a control, in per cent.

This note sets out measurements from PubChem BioAssay AID2650 (Broad Institute, 2010).

Among all 320,000 compounds or so, about 320 (0.1%) were called active. Shown is part of a subset that was picked to be rich in actives. Unmarked numbers belong to inactive results.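 How the source made its calls: active means more than half of replicates show inhibition above 20%; inconclusive means some but at most half of replicates above 20% inhibition; inactive means no replicate shows inhibition above 20%.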 Non-standard residues stand in square brackets, D forms with d. Residues, ends and D or L forms follow the SMILES beside them. ξ: configuration not given here. ξM = CSCCC(N)C(=O)O

In the test the target is Glycogen synthase kinase-3 alpha (Homo sapiens) (UniProt P49840). The test is described as follows: blockers of GSK3A enzyme activity – biochemical, luminescence, cell-free homogeneous, HTS, primary screen (AID 2650).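 Further: GST-tagged GSK-3 alpha with peptide substrate and 25 µM ATP; 0% = DMSO neutral wells and 100% = GW8510 positive control wells.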 The conditions noted are these: GSK-3 alpha kinase, ADP-Glo luminescence, 60 min; at 10 µM; active compounds read high. On the technique in general: ADP-Glo first removes unused ATP, then detects ADP through luciferase.
Chain of Glycogen synthase kinase-3 alpha (Homo sapiens) (P49840 whole entry, looked up): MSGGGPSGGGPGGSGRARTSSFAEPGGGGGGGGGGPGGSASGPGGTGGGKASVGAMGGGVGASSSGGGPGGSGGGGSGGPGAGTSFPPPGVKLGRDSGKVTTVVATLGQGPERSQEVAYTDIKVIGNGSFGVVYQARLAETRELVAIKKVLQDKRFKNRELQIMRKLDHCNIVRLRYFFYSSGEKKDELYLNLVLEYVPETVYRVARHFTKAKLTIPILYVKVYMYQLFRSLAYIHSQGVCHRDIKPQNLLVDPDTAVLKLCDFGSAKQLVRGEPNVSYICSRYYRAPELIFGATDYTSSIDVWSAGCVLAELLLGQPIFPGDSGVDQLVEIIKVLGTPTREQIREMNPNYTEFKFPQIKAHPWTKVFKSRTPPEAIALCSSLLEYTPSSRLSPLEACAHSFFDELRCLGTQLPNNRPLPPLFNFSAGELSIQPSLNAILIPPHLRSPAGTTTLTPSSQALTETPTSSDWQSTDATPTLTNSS
In the case of `O=C(Nc1cccc(Cl)c1N1CCOCC1)c1ccc2c(c1)OCCO2`, the inhibition was 3.78%.

With `OCCC1CN(Cc2cccc(OC3CCCC3)c2)CCN1Cc1ccsc1` (stereo not drawn), the inhibition is -2.02%.

On to `CCCOc1ccc(Cc2c(O)nc(N)[nH]c2=O)cc1C`, for which the inhibition was -0.849%.

Regarding `CS(=O)(=O)N(CC(=O)Nc1ccc(Cl)c(Cl)c1)C1CCCCC1`, the inhibition was -0.751%.

Consider `CSCc1cc(N(C)C)nc(SCc2ccc(Cl)cc2Cl)n1`, for which the inhibition is -5.57%.

As for `CN1C(=O)[C@H]2[C@@H](C3CC3)N3C(=O)CN(Cc4ccccc4)C(=O)[C@@]3(C)[C@H]2C1=O`, the inhibition is -0.57%.

With `COc1ccc(Cn2c(C)c(C)c(C#N)c2NC(=O)Nc2ccc(F)cc2)cc1`, the inhibition was -1.46%.

`CC(=O)N1CC(=O)N(CC(=O)Nc2ccc(Br)cc2)C1=S`: the inhibition was 2.4%.

With `O=C(Nc1ccccc1-c1nnn(CC(=O)N2CCCc3ccccc32)n1)c1cccc(Cl)c1`, the inhibition was -2.04%.

As to `COc1ccc(NC(=O)CN2C(=O)COc3ccc(S(=O)(=O)N4CCOCC4)cc32)c(OC)c1`, the inhibition is -0.917%.

On to `O=S(=O)(NC1CC2CCC1C2)c1ccc(Cl)cc1` (stereo not drawn), for which the inhibition was -0.939%.

For the compound `COC(=O)CNC(=O)C(CCSC)NC(C)=O` (stereo not drawn) (Ac-[ξM]-Gly-OMe), the inhibition was -4.49%.

Consider `COc1ccc(N=Nc2c(-c3ccc(OC)cc3)[nH]oc2=O)cc1`, for which the inhibition is -3.99%.

With `COCCCn1c(Cc2csc(Nc3cccc(Cl)c3)n2)nnc1SCC(=O)OC1CCCCC1`, the inhibition was 1.8%.

As to `O=C(Nc1ccccn1)C1CCN(S(=O)(=O)c2ccccc2)CC1`, the inhibition is 3.28%.

Regarding `COc1ccc(CCNS(=O)(=O)c2cn(C)nc2C)cc1`, the inhibition was 2.55%.

As to `C=CCC[C@H](Cc1ccc(F)cc1)C(=O)OC[C@@H](NC(=O)[C@@H](CC=C)CC(=O)N[C@H](CO)Cc1ccccc1)C(C)(C)C`, the inhibition is -1.79%.

For the compound `Cc1c(Cl)cccc1NC(=O)NCc1ccc(C)n1C`, the inhibition is -2.74%.

Regarding `Cc1ccccc1-c1cc(C(=O)NCc2cccs2)n(CC2CC(c3cccnc3)=NO2)n1` (stereo not drawn), the inhibition was 8.15%.

Consider `O=C(OCC(=O)N1CCOCC1)c1ccc(N2CCOCC2)c([N+](=O)[O-])c1`, for which the inhibition was 1.5%.

For `N#Cc1c(N2CCCCC2)nc(N)c2c(N)nc(SCC(=O)O)cc12`, the inhibition is 71.9% (active).

For the compound `O=C(O)C1=CCCN(CCON=C(c2ccccc2)c2ccccc2)C1`, the inhibition is -1.9%.

For the compound `CCCc1cc(=O)[nH]c(SCC(=O)Nc2ccc(S(=O)(=O)N3CCCC3)cc2)n1`, the inhibition was -3.71%.

In the case of `CCCn1c(N)c(N(CCOC)C(=O)C2CCCC2)c(=O)[nH]c1=O`, the inhibition is -0.139%.

`CCOc1ccc(CCNC(=O)C(CC)n2nc(C)n3c(cc4sccc43)c2=O)cc1OCC` (stereo not drawn): the inhibition is 8.43%.

For the compound `CC(=NNC(=O)c1ccc2nc[nH]c2c1)c1ccc(Br)cc1`, the inhibition was 0.652%.

Regarding `Cc1cccc2sc(N(CCCN(C)C)C(=O)CCS(=O)(=O)c3ccccc3)nc12`, the inhibition was 1.84%.

Consider `Cn1c(=O)c2[nH]c(NCC3CCCO3)nc2n(-c2ccccc2)c1=O` (stereo not drawn), for which the inhibition was 53.4% (active).

As for `COc1ccc(/C=C/C(=O)OCC(=O)NC2CCCCCC2)cc1OC`, the inhibition was -0.779%.

Consider `CCOc1ccc(CN2CCN(Cc3ccc(C)o3)CC2CCO)cc1` (stereo not drawn), for which the inhibition is -3.68%.

As for `COc1ccccc1NC(=O)CCSc1nnc(-c2ccc(O)cc2)o1`, the inhibition was 61% (active).

For the compound `CCN(CC)N=Nc1cccc(NC(C)=O)c1`, the inhibition is 2.05%.

Regarding `Nn1c(SCC(=O)Nc2ccc3c(c2)CCC3)nnc1C1CC1`, the inhibition is -1.28%.

Consider `O=C(COC(=O)Cc1ccc(Br)cc1)Nc1ccc(N2CCOCC2)cc1`, for which the inhibition is -2.2%.

Turning to `C=CCNc1nc(N)c([N+](=O)[O-])c(NC2CCCCC2)n1`, the inhibition is 0.434%.

Consider `COCCNc1nc(N)c([N+](=O)[O-])c(NCCO)n1`, for which the inhibition is 53.1% (active).

As to `Cc1ccc(C(=O)N/N=C\c2cc(Br)c(Br)o2)cn1`, the inhibition was 2.23%.

As to `CC(c1ccco1)N(C(=O)c1ccc(S(=O)(=O)N2CCCCC2)cc1)c1ccccn1` (stereo not drawn), the inhibition is -1.32%.

Take `CC1(C)Cc2nc3sc4c(SCC(=O)NC(c5ccccc5)c5ccccc5)ncnc4c3cc2CO1`: the inhibition was 19.1%.

Consider `CC(=O)c1cccc(OCC(=O)OCC(=O)Nc2cc(S(=O)(=O)N3CCCCC3)ccc2C)c1`, for which the inhibition is 2.43%.

As for `CCOC(=O)/C=C/c1ccc(C(F)(F)F)cc1S(=O)(=O)NC(C)(C)C`, the inhibition is 0.204%.

As for `Cc1cc(C)nc(NS(=O)(=O)c2ccc(N3C(=O)C4CCCCC4C3=O)cc2)n1` (stereo not drawn), the inhibition is 1.53%.

Consider `Cc1ccc(NS(=O)(=O)c2cn(C)c(=O)n(C)c2=O)c(C)c1`, for which the inhibition was -0.792%.

On to `O=C(CN(C(=O)c1nsc(Cl)c1Cl)c1cccc(F)c1)NC1CCCC1`, for which the inhibition is -1.81%.

For the compound `COc1ccc(Cn2c(O)c(/C=C3/C=CC=N3)c(=O)[nH]c2=O)cc1`, the inhibition is 0.739%.

As for `CCN1CCN(c2c(Cl)cccc2NC(=O)c2ccc(Br)o2)CC1`, the inhibition is 84.2% (active).

Turning to `CC(C)CCNC(=O)c1ccc2c(Cl)c3c(nc2c1)CCC3`, the inhibition was 1.16%.

`CC1=C(C(=O)OC2CCCCC2)C(c2ccccc2F)NC(=O)N1` (stereo not drawn): the inhibition was -2.54%.

On to `Cc1cc(/C=N/Nc2ccc([N+](=O)[O-])cn2)c(C)n1-c1cccc(C(=O)O)c1`, for which the inhibition was 26.6%.

Consider `CN(C)Cc1c(O)ccc2c(=O)c(-c3ccccc3Cl)coc12`, for which the inhibition is 0.391%.

For the compound `N#Cc1ccc(OCC(=O)NC(=O)NC2CCS(=O)(=O)C2)cc1` (stereo not drawn), the inhibition is 0.468%.

Consider `CCC1Nc2ncnc(N3CCN(c4ccccc4)CC3)c2N(Cc2ccc(Cl)cc2)C1=O` (stereo not drawn), for which the inhibition was -3.36%.

As for `O=c1c2c3c(sc2n(CCN2CCCC2)c(=O)n1Cc1ccccc1)CCCCC3`, the inhibition was 0.297%.

Turning to `COc1cc(OC)cc(-c2cc3ccc(F)cc3cn2)c1`, the inhibition is -0.558%.

Regarding `CC(=O)Nc1ccc(NC(=O)CC2CCCC2)cc1`, the inhibition is 0.623%.

Regarding `CCOCC(=O)Nc1ncc(S(=O)(=O)c2ccc([N+](=O)[O-])cc2)s1`, the inhibition is -1.6%.

In the case of `COc1ccc(Cc2n[nH]c(=S)n2NC(=O)Nc2ccc(C)cc2)cc1`, the inhibition was -4.11%.

Turning to `O=C(CN1CCN(c2ccc(O)cc2)CC1)NC1CCCc2ccccc21` (stereo not drawn), the inhibition was -2.3%.

`O=[N+]([O-])c1ccc(NCCCN2CCOCC2)c(Cl)c1`: the inhibition is -0.912%.

For `CC1CCCCC12NC(=O)N(CC(=O)OCC(=O)NCc1ccc(F)cc1)C2=O` (stereo not drawn), the inhibition is -2.66%.

Regarding `Cn1c(-c2ccc(F)cc2)cc2onc(-c3ccccc3Cl)c2c1=O`, the inhibition was -1.73%.

Take `CCCc1nc2oc3c(=O)[nH]cnc3c2c2c1COC(C)(C)C2`: the inhibition was 3.6%.

With `O=C(c1ccc(N2CCOCC2)c([N+](=O)[O-])c1)N1CCN(c2ccccc2F)CC1`, the inhibition was -2.69%.

In the case of `CC(C)c1nc(SCC(=O)NC(=O)NC(C)(C)C)n[nH]1`, the inhibition is -2.13%.

Regarding `CC1CCc2c(nc3ncnn3c2Nc2ccc(OC(F)(F)F)cc2)C1` (stereo not drawn), the inhibition was 3.32%.

For `CCCNC(=S)N1CCC(NC(=O)C23CC4CC(CC(C4)C2)C3)CC1`, the inhibition was -1.14%.

Take `Cc1noc(C)c1NC(=O)Nc1cccc2c1O[C@H](CN(C)C(=O)Nc1ccccc1)[C@@H](C)CN([C@H](C)CO)C2=O`: the inhibition is -4.19%.

`CCCCCN(C(=O)NC(=O)Nc1ccccc1OC)S(C)(=O)=O`: the inhibition was -0.679%.
